The values below come from PubChem BioAssay (EPA / NIEHS).

SMILES strings stand for the structures. “And” between values parts separate entries of the source, which are not always exact repeats. Identical values can stand only once. More than one record can exist for a structure, and the calls need not agree. The source made the active and inactive calls. Rule for the calls: active = hit-call score of the fitted dose curve at least 0.9, where 1 is the maximum; inactive = score below 0.9.

What is called AC50 is the concentration at which the activity in the assay is half-maximal.

The first experiment can be described thus: ATG_CMV_CIS: Attagene CIS-FACTORIAL HepG2 Assay for human CMV (Internal Marker) (AID 2282928).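 Note: endpoint acts as a background internal control marker rather than a target.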 As to conditions: HepG2 CMV promoter reporter, transcription factor profiling; actives raise or lower the signal. The procedure, abridged: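 Endogenous transcription factor activity read in HepG2 via transfected cis-promoter reporter units. After 24 h dosing, reporter mRNA measured by RT-PCR/capillary electrophoresis; gain or loss of signal fit relative to DMSO.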
As to `CN(Cc1cnc2nc(N)nc(N)c2n1)c1ccc(C(=O)N[C@@H](CCC(=O)O)C(=O)O)cc1`, the compound was called inactive.

As for `CCCCCCCCCCCC[N+](C)(C)Cc1ccccc1`, the AC50 was 14.5 µM (active) and the compound was called inactive.

For the compound `Cc1ccc(C(=O)c2ccccc2)cc1`, the AC50 is 61.1 µM (active).

As to `O=CC(F)(F)C(F)(F)C(F)(F)C(F)F`, the call was inactive.

Consider `C[C@]12CC[C@@H]3c4ccc(O)cc4CC[C@H]3[C@@H]1C[C@@H](O)[C@@H]2O`, for which the AC50 is 64.6 µM (active) and the result was inactive.

As to `O=C1NS(=O)(=O)c2ccccc21`, the outcome was inactive.

`Cc1cc(C(C)(C)C)c(O)c(C(C)(C)C)c1`: the AC50 is 25.3 µM (active) and 60 µM (active).

Take `CC(C)(C)c1ccc(O)c(O)c1`: the AC50 is 64.9 µM (active) [middle of 4 runs] and the outcome was inactive.

Turning to `CCCCCCCCCCCC(=O)O`, the AC50 is 60 µM (active) and the compound was called inactive.

For the compound `Cc1[nH]nc2c1N=C(c1ccccc1Cl)c1cc([N+](=O)[O-])ccc1N2`, the AC50 is 1.58 µM (active).

In the case of `CCCCC=O`, the compound was classed as inactive.

Regarding `CN(C)c1ccc(C(=C2C=CC(=[N+](C)C)C=C2)c2ccccc2)cc1`, the compound was classed as inactive.

As to `O=C1OC2(c3ccccc31)c1cc(I)c(O)c(I)c1Oc1c2cc(I)c(O)c1I`, the concentration at half-maximal activity (AC50) was 40.5 µM (active) and the call was inactive.

Turning to `CC(O)COc1ccccc1` (stereo not given), the outcome was inactive.

For the compound `CN(C)CCOC(c1ccccc1)c1ccccc1`, the compound was called inactive.

As to `N=C(N)c1ccc(OCCCCCOc2ccc(C(=N)N)cc2)cc1`, the AC50 is 0.781 µM (active).

Consider `CCCCC(CC)C(=O)O` (stereo not given), for which the compound was classed as inactive.

With `Cc1ccc2ccc3ccc(C)cc3c2c1`, the compound was classed as inactive.

Turning to `O=C(c1ccccc1)c1ccccc1`, the compound was classed as inactive.

As to `COCN(COC)c1nc(N(COC)COC)nc(N(COC)COC)n1`, the call was inactive.

Take `CC(C)c1c(C(=O)Nc2ccccc2)c(-c2ccccc2)c(-c2ccc(F)cc2)n1CC[C@@H](O)C[C@@H](O)CC(=O)O`: the concentration at half-maximal activity (AC50) was 25.6 µM (active) and the call was inactive.

As to `Cc1ccccc1C(OCCN(C)C)c1ccccc1` (stereo not given), the outcome was inactive.

For the compound `O=C(CCCN1CCC(O)(c2ccc(Cl)cc2)CC1)c1ccc(F)cc1`, the AC50 is 49.7 µM (active).

For `CCCCCCCCCCCCCCC`, the call was inactive.

With `CC(C)C=O`, the AC50 was 87.6 µM (active) and the outcome was inactive.

Consider `NC(=NCCCCCCN=C(N)/N=C(\N)Nc1ccc(Cl)cc1)/N=C(\N)Nc1ccc(Cl)cc1`, for which the AC50 is 163 µM (active) and 166 µM (active); the call was inactive.

On to `O=C(NO)c1ccccc1`, for which the AC50 was 37.2 µM (active) [middle of 4 runs].

On to `CCCCc1oc2ccccc2c1C(=O)c1cc(I)c(OCCN(CC)CC)c(I)c1`, for which the AC50 is 20 µM (active).

Regarding `CS(=O)(=O)c1ccc([C@@H](CC2CCCC2)C(=O)Nc2cnccn2)cc1Cl`, the AC50 was 136 µM (active).

As for `O=C(CC(=O)C(F)(F)C(F)(F)C(F)(F)F)c1cccs1`, the AC50 was 50 µM (active).

For `C=C(c1ccc(C(=O)O)cc1)c1cc2c(cc1C)C(C)(C)CCC2(C)C`, the half-maximal activity concentration (AC50) was 4.89 µM (active) and the compound was classed as inactive.

`CC(=O)Nc1ccc(O)cc1`: the compound was classed as inactive.

On to `OCC(CO)(CBr)CBr`, for which the outcome was inactive.

Turning to `CCN(CC)CC`, the result was inactive.

In the case of `c1cnc2c(c1)ccc1cccnc12`, the AC50 is 2.89 µM (active) and the result was inactive.

In the case of `CCCCc1ccc2ccccc2c1S(=O)(=O)O`, the call was inactive.

A short description of a further experiment: ATG_DR4_LXR_CIS: Attagene CIS-FACTORIAL HepG2 Assay for human Liver X Receptor (LXR), DR4 submotif (AID 2282929). Particulars: HepG2 Attagene DR4 cis-reporter, mRNA transcription; AC50: actives raise or lower the signal unless noted; outcome: actives raise or lower the signal unless noted. The essentials: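 HepG2, transient MRTU transfection, cis-element (DR4) promoter; 24 h compound exposure; total RNA → oligo(dT) RT → PCR → 6-FAM primer extension → HpaI cut → CE. Gain/loss vs DMSO, bidirectional fit.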
On to `CN(Cc1cnc2nc(N)nc(N)c2n1)c1ccc(C(=O)N[C@@H](CCC(=O)O)C(=O)O)cc1`, for which the outcome was inactive.

Take `CCCCCCCCCCCC[N+](C)(C)Cc1ccccc1`: the AC50 is 11.1 µM (active) and the outcome was inactive.

With `Cc1ccc(C(=O)c2ccccc2)cc1`, the compound was called inactive.

`O=CC(F)(F)C(F)(F)C(F)(F)C(F)F`: the compound was called inactive.

Turning to `C[C@]12CC[C@@H]3c4ccc(O)cc4CC[C@H]3[C@@H]1C[C@@H](O)[C@@H]2O`, the AC50 is 26.3 µM (active) and the compound was called inactive.

Regarding `O=C1NS(=O)(=O)c2ccccc21`, the call was inactive.

On to `Cc1cc(C(C)(C)C)c(O)c(C(C)(C)C)c1`, for which the AC50 is 33.4 µM (active) and the compound was classed as inactive.

`CC(C)(C)c1ccc(O)c(O)c1`: the AC50 is 40.8 µM (active) and the outcome was inactive.

As to `CCCCCCCCCCCC(=O)O`, the AC50 was 167 µM (active) and the compound was called inactive.

For the compound `Cc1[nH]nc2c1N=C(c1ccccc1Cl)c1cc([N+](=O)[O-])ccc1N2`, the AC50 was 2.67 µM (active).

For the compound `CCCCC=O`, the compound was called inactive.

Take `CN(C)c1ccc(C(=C2C=CC(=[N+](C)C)C=C2)c2ccccc2)cc1`: the AC50 is 2.07 µM (active) and 1.26 µM (active).

Consider `O=C1OC2(c3ccccc31)c1cc(I)c(O)c(I)c1Oc1c2cc(I)c(O)c1I`, for which the compound was called inactive.

Regarding `CC(O)COc1ccccc1` (stereo not given), the call was inactive.

As for `CN(C)CCOC(c1ccccc1)c1ccccc1`, the AC50 is 150 µM (active).

For `N=C(N)c1ccc(OCCCCCOc2ccc(C(=N)N)cc2)cc1`, the AC50 was 116 µM (active).

In the case of `CCCCC(CC)C(=O)O` (stereo not given), the compound was classed as inactive.

As for `Cc1ccc2ccc3ccc(C)cc3c2c1`, the outcome was inactive.

With `O=C(c1ccccc1)c1ccccc1`, the outcome was inactive.

On to `COCN(COC)c1nc(N(COC)COC)nc(N(COC)COC)n1`, for which the result was inactive.

As for `CC(C)c1c(C(=O)Nc2ccccc2)c(-c2ccccc2)c(-c2ccc(F)cc2)n1CC[C@@H](O)C[C@@H](O)CC(=O)O`, the AC50 was 136 µM (active) and 42.6 µM (active).

Turning to `Cc1ccccc1C(OCCN(C)C)c1ccccc1` (stereo not given), the AC50 was 135 µM (active) and the compound was called inactive.

On to `O=C(CCCN1CCC(O)(c2ccc(Cl)cc2)CC1)c1ccc(F)cc1`, for which the compound was called inactive.

In the case of `CCCCCCCCCCCCCCC`, the call was inactive.

On to `CC(C)C=O`, for which the AC50 is 26.8 µM (active) and the compound was called inactive.

On to `NC(=NCCCCCCN=C(N)/N=C(\N)Nc1ccc(Cl)cc1)/N=C(\N)Nc1ccc(Cl)cc1`, for which the compound was classed as inactive.

`O=C(NO)c1ccccc1`: the AC50 was 26.6 µM (active) [middle of 4 runs].

`CCCCc1oc2ccccc2c1C(=O)c1cc(I)c(OCCN(CC)CC)c(I)c1`: the AC50 is 18.4 µM (active).

In the case of `CS(=O)(=O)c1ccc([C@@H](CC2CCCC2)C(=O)Nc2cnccn2)cc1Cl`, the AC50 is 29.1 µM (active).

As to `O=C(CC(=O)C(F)(F)C(F)(F)C(F)(F)F)c1cccs1`, the outcome is “inactive [setting not given]”.

For `C=C(c1ccc(C(=O)O)cc1)c1cc2c(cc1C)C(C)(C)CCC2(C)C`, the AC50 was 2.99 µM (active) and the outcome was inactive.

Take `CC(=O)Nc1ccc(O)cc1`: the compound was classed as inactive.

As for `OCC(CO)(CBr)CBr`, the compound was classed as inactive.

As to `CCN(CC)CC`, the result was inactive.

Take `c1cnc2c(c1)ccc1cccnc12`: the compound was called inactive.

`CCCCc1ccc2ccccc2c1S(=O)(=O)O`: the outcome was inactive.
